Hit rate of the full screen: of about 420,000 compounds, about 64,000 (15%) were called active. Another 27% or so got no clear call; they are omitted. Only a sample is shown. Unmarked numbers belong to inactive results. Calls come from the whole dose curve; as a rule, active = well fitted inhibition curve with a large enough effect; inconclusive = small, poorly fitted or top-dose-only effect; inactive = flat fitted curve, though single readings scatter. Peptide text beside a SMILES is read from it. * marks the point of attachment. Bz = O=C(c1ccccc1)*
experiment: qHTS for Inhibitors of human tyrosyl-DNA phosphodiesterase 1 (TDP1): qHTS in cells in absence of CPT; conditions: DT40 Tdp1-/- hTDP1 cells, no CPT, ATP luminescence, 48 h; activity change, negative = growth inhibition: at 46.2 µM (top of the series); note: nearly all actives have a fitted effect of over 55% in size
How it was run: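 Readout: luminescence from CellTiter-Glo after 30 min in the dark at RT. Cells: DT40 Tdp1-/- with stable hTDP1, 400/well. Exposure: compounds alone, ≥48 hr, 37 °C.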
% is set by controls: 0 for no effect and ±100 for the full control effect; potency is the fitted concentration of half-maximal effect.

Row | Structure (SMILES) | activity change, negative = growth inhibition | Potency
1 | CCOC(=O)c1c(C(C#N)C#N)cc(C)nc1C | 6.14% | –
2 | N[C@@H](Cc1ccccc1)C(=O)N1CCC(C(=O)NCC(=O)Nc2ccc(F)cc2)CC1 | -4.57% | –
3 | O=[N+]([O-])c1ccc(N(CCO)Cc2ccccc2)c([N+](=O)[O-])c1 | -59% | –
4 | CCOc1ccc(C(=O)NC2CCN(C(=O)Nc3ccccc3OC)CC2)cc1 | -20.6% | –
5 | CCn1c(SCC(=O)Nc2ccc3c(c2)OCCO3)nnc1-c1ccncc1 | -7.98% | –
6 | CCc1cccc(C)c1NC(=O)COC(=O)CNC(=O)c1cccs1 | 1.78% | –
7 | CC(=O)NCCc1ccc(S(=O)(=O)Nc2ccc(C)c(S(=O)(=O)N3CCOCC3)c2)cc1 | -1.29% | –
8 | CC1CCC2(CC1)NC(=O)N(CC(=O)c1cccn1C)C2=O (stereo unspecified) | -2.88% | –
9 | CCN1CCN(C(=O)N[C@@H](C(=O)N[C@@H]2C(=O)N3[C@@H]2SC(C)(C)[C@H]3C(=O)O)c2ccccc2)C(=O)C1=O | -0.422% | –
10 | Cc1ccc2cc(CCNC(=O)c3c(-c4ccccc4Cl)noc3C)c(=O)[nH]c2c1 | – | 18.4 µM (active)
11 | Cc1ccc(O/C=C2\OC(=O)c3ccccc32)cc1 | 4.91% | –
12 | Cc1ccc(C)c(S(=O)(=O)Nc2cccc(-n3cnnn3)c2)c1 | 3.02% | –
13 | CC(=O)c1ccc(-n2nnnc2SCC(=O)N2CCN(C(=O)c3ccco3)CC2)cc1 | -25.4% | –
14 | Cc1cccc(Nc2cc(C)nc(-n3nc(C)cc3C)n2)c1 | – | 3.26 µM (active)
15 | O=C1CSC(c2cccc(F)c2)N1c1ccc(O)cc1 (stereo unspecified) | -4.22% | –
16 | COc1ccc(CCNC(=O)C(=O)NCC2OCCN2S(=O)(=O)c2ccc(OC)c(C)c2)cc1 (stereo unspecified) | – | 18.4 µM (active)
17 | O=C1C[C@H]2C=CCc3cccc(c32)CN1Cc1ccccc1 | – | 20 µM (active)
18 | O=C(CN1C2CCC1CC(NC(=O)C1CC1)C2)NCc1ccccc1 (stereo unspecified) | 1.04% | –
19 | COc1cc(OC)cc(C(=O)NC(=S)N2CCN(c3ccc(C(F)(F)F)cc3[N+](=O)[O-])CC2)c1 | – | 16.4 µM (active)
20 | CCc1nc2c(OCc3ccc(C(F)(F)F)cc3)cccn2c1N(C)C(=O)CC(C)C | – | 20.6 µM (active)
21 | O=S1(=O)CC(N2CCN(CCO)CC2)CN1C1CCCC1 (stereo unspecified) | – | inactive
22 | Cn1c(Cc2csc(N)n2)nnc1SC/C=C/c1ccccc1 | -1.41% | –
23 | CC(=O)c1ccc(N2CCN(CC(O)c3ccccc3)CC2)cc1 (stereo unspecified) | -1.93% | –
24 | O=C(NC1CCCC1)C1CC(=O)N(c2ccc(F)cc2)C1 (stereo unspecified) | -12.7% | –
25 | Cn1nc(C(F)(F)F)c2cc(C(=O)N3CCOCC3)sc21 | -9.2% | –
26 | Cc1nnc(NC(=O)c2ccc3nccnc3c2)s1 | -30% | –

Row | Structure (SMILES) | activity change, negative = growth inhibition | Potency
27 | CCC(Oc1ccccc1)C(=O)OCC(=O)Nc1c(C)nn(-c2ccccc2)c1C (stereo unspecified) | -13.4% | –
28 | COc1cc(CNC2CCCC2)c(Br)cc1OCc1ccccc1 | – | 16.4 µM (active)
29 | Cc1c(-c2ccccc2)n[nH]c1C(=O)N=Nc1c(O)[nH]c2ccccc12 | – | 23.1 µM (active)
30 | O=C(COc1ccc2ccc(=O)oc2c1)NCC(O)c1ccccc1 (stereo unspecified) | 17.9% | –
31 | O=C(C1CCCN(S(=O)(=O)c2ccc([N+](=O)[O-])cc2)C1)N1CCCCC1 (stereo unspecified) | – | 16.4 µM (active)
32 | COc1ccc(CCNC(=O)c2ccc(NC(=O)CC3SC(N4CCCCC4)=NC3=O)cc2)cc1OC (stereo unspecified) | -8.94% | –
33 | COc1cccc2c1OCC(C(=O)NCc1ccc(Cl)cc1Cl)=C2 | 2.01% | –
34 | Cc1ccccc1CN1CCNC(=O)C1CC(=O)NCCC1=CCCCC1 (stereo unspecified) | 7.28% | –
35 | CC(C)(O)C#Cc1ncc(C(F)(F)F)cc1Cl | -6.92% | –
36 | Cc1c(S(=O)(=O)NCc2ccccc2)c(=O)n(C)c(=O)n1C | 11.6% | –
37 | O=C(NCc1ccco1)c1nc(-c2ccccc2)n(-c2ccccc2)n1 | -18.6% | –
38 | Cc1cc2cc(CNC(=O)c3cccs3)ccc2[nH]1 | -9.84% | –
39 | S=C(NCCc1ccccc1)NCC1CCCO1 (stereo unspecified) | – | 23.1 µM (active)
40 | CCN(CC)C(=O)C1CCC(C)(C(=O)O)C1(C)C (stereo unspecified) | -3.85% | –
41 | COCCn1c(C)cc(C(=O)CSc2ncnc3sc4c(c23)CCC4)c1C | -8.09% | –
42 | O=S(=O)(Cc1ccc(Cl)cc1Cl)c1ccc(Cl)cc1 | – | 1.03 µM (active)
43 | CC1(C)O[C@H]2CC(=O)OCC23[C@H]2CC[C@@]4(C)[C@H](c5ccoc5)OC(=O)[C@H]5O[C@]54[C@]2(C)C(=O)C[C@@H]13 (stereo partly specified) | -0.653% | –
44 | Cc1cc(=O)n2nc(N3CCC(C(=O)Nc4c(F)c(F)c(F)c(F)c4F)CC3)sc2n1 | 7.4% | –
45 | COc1ccc(S(=O)(=O)Nc2cc(C)on2)cc1NC(C)=O | 9.18% | –
46 | CCCS(=O)(=O)N1CCCC(C(=O)N2CCN(c3ccccc3)CC2)C1 (stereo unspecified) | -5.33% | –
47 | CC(=O)c1cccc(OCC(=O)OCC(=O)Nc2cc(S(=O)(=O)N3CCCCC3)ccc2C)c1 | 5.94% | –
48 | O=C(CSCc1ccccc1Cl)NNC(=O)c1ccccc1 | -16% | –
49 | O=C(NC(Cc1ccccc1)C(=O)N1CCCC1C(=O)O)c1ccccc1 (stereo not drawn) (Bz-Phe-Pro-OH; configuration not given here) | 2.72% | –
50 | CC(NC(=O)CC1SC(N)=NC1=O)c1ccccc1 (stereo unspecified) | 22.5% | –
51 | O=C(O)CC/C(=C\c1cc2c(cc1Br)OCO2)c1nc2ccccc2s1 | -10.6% | –

Reference: PubChem BioAssay AID686978 (National Center for Advancing Translational Sciences (NCATS), 2013)
